Assay results taken from PubChem BioAssay (NCI).
About 83,000 compounds went through this panel and 20% of them were active in at least one assay; those are over-represented in the sample as a whole.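 The endpoint reported here, percent growth, reads 100 for growth as untreated, 0 for no net growth and -100 for all cells dead.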 A number with no mark means an inactive call. Activity calls are given as the source filed them. Rule for the calls: active = growth percent below 10; inactive = the rest.

Tested on: SNB-75 CNS
Assay: NCI-60 one-dose screen, 48 h (100 = growth as untreated, 0 = no growth, -100 = all killed)
Conditions: 10 µM unless noted

| SMILES | growth |
| --- | --- |
| Cc1cc(C)c(S(=O)(=O)Oc2ccccc2[N+](=O)[O-])c(C)c1 | -18.4% (active) |
| CCCOc1ccc(/C=N/Nc2cc(C)nc3ccc(Br)cc23)cc1 | 105% |
| COc1ccc2nc(-c3ccc(-c4noc(-c5cc(OC)c(OC)c(OC)c5)n4)cc3)[nH]c2c1 | 35.4% |
| CCCCCN1C=C/C(=C\C(=O)N(C)c2ccc(Oc3ccccc3)cc2)c2ccccc21 | 104% |
| COc1cc2oc(-c3cccc(C(=O)Nc4ccccc4)c3)cc(=O)c2c(O)c1OC | 21.8% |
| c1ccc2c(-c3nccs3)c[nH]c2c1 | 90.7% |
| O=C(O)c1ccc(NCc2cn(-c3ccc(C(F)(F)F)cc3)nc2-c2ccc(C(=O)O)cc2)cc1 | 91.8% |
| NS(=O)(=O)c1ccc(CCN2C(=O)C=CC2=O)cc1 | 99.3% |
| C/C(=N\Nc1cc(C)nc2ccc(Br)cc12)c1ccc([N+](=O)[O-])cc1 | 105% |
| CCCCCCNC(=O)Oc1ccc(/C(=C(\C)c2ccccc2)c2ccc(OCCN3CCCCC3)cc2)cc1 | 92.5% |
| CCCNC(=O)Oc1ccc(/C(=C(\C)c2ccccc2)c2ccc(OCCCN(C)C)cc2)cc1 | 86.2% |
| O=C1c2ccccc2C(=O)c2c([N+](=O)[O-])ccc(Cl)c21 | 96.4% |
| O=C1Nc2cc(Cl)ccc2/C1=C\c1c(-c2ccc(F)cc2)nc2ccccn12 | -16.9% (active) |
| CSc1nc2sc3cccc(Cl)c3n2c(=N)c1C#N | 103% |
| Cc1cccc(C)c1N=c1oc2ccc(Cl)cc2nc1-c1ccccc1O | 87.3% |
| C=C(C)[C@@H]1CC[C@]2(C(=O)N3CCN(C)CC3)CC[C@]3(C)[C@H](CC[C@@H]4[C@@]5(C)CC[C@H](OCCC#N)C(C)(C)[C@@H]5CC[C@]43C)[C@@H]12 | 99.5% |
| Cc1cc2nc3c4ccc(Br)cc4n(CCN(C)C)c3nc2cc1C | 16.7% |
| O=C(/C=C/c1ccc(Cl)cc1)c1ccc(NC(=O)N2CCN(c3cc4c(cc3F)c(=O)c(C(=O)O)cn4C3CC3)CC2)cc1 | 92.1% |

| SMILES | growth |
| --- | --- |
| CN(C)CCC(=O)c1ccc([N+](=O)[O-])cc1 | 90.9% |
| COc1ccc(-c2nc([C@@H](C)Sc3nc(N)cc(N)n3)c(C)s2)cc1OCCN1CCOCC1 | 91.9% |
| CCN1CCN(CCNc2nccc(-c3c(-c4cccc(OC)c4)nc4occn34)n2)S1(=O)=O | 112% |
| NS(=O)(=O)c1ccc(CCN2C(=O)c3cc(Cl)c(Cl)cc3C2=O)cc1 | 98.3% |
| COc1ccc(-c2cnc3c(-c4cccc5cnccc45)cnn3c2)cc1 | 42% |
| N#C/C(=C\c1ccc(Cl)cc1)n1nnc2cc(F)c(F)cc21 | 15.9% |
| C=C1C(=O)O[C@H]2[C@H]1CC/C(CNC(=O)/C=C/c1ccccc1)=C\CC[C@@]1(C)O[C@@H]21 | 86.8% |
| COc1ccc(-c2nc(S(=O)(=O)c3ccccc3)c(S(=O)CC(=O)N3CCC(C)CC3)o2)cc1 (stereo not given) | 72% |
| COC(=O)/C=C1\S/C(=N\NC(=O)c2cc3ccc2/C=C\c2ccc(cc2)/C=C\3)N(c2ccccc2)C1=O | 45.7% |
| O=C(c1nc2ccccc2[nH]1)C1C(c2ccc(Br)cc2)C2CC3CCCC[C@H]3N2[C@@]12C(=O)Nc1cc(Cl)ccc12 (stereo not given in full) | 49.1% |
| Oc1cccc(CCc2ccc(Oc3cc(CCc4cccc(O)c4)cc(O)c3O)cc2)c1 | 72.8% |
| NC(=NCCCOc1ccc(F)cc1)Nc1ccc(I)cc1 | 63.6% |
| CN(CCN(C)c1ccc(C(=N)N)cc1)c1ccc(C(=N)N)cc1 | 99.6% |
| COc1cc(C(=O)Nc2cc3c(cc2Oc2cc(C)cc(C)c2)C(=O)N(C)[C@@H](CC(=O)N(C)O)C(=O)N3)c(Br)c(OC)c1OC | -48.1% (active) |
| CCNC(=O)Oc1ccc(/C(=C(\C)c2ccccc2)c2ccc(OCCN3CCCCC3)cc2)cc1 | 84.7% |
| COc1cc(NC(C)CCCNC(=O)CCC(=O)NCCCNCCCCCCCCCCNCCCNC(=O)CCC(=O)NCCCC(C)Nc2cc(OC)cc3cccnc23)c2ncccc2c1 (stereo not given) | 59.1% [8 µM] |
| O=C(N/N=C/c1ccc(Oc2ccccc2)cc1)c1cnn2c1NC(c1ccccc1)C2 (stereo not given) | 76.8% |
